Test results reported in PubChem BioAssay.
Calls of active or inactive are those of the source.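 Rule for the calls: active = fluorescence slope after compound addition differing from the mean of all screened samples at 99.7% confidence, in either direction; inactive = the rest.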

molecular target: Alpha-2C adrenergic receptor (Homo sapiens) (UniProt P18825); assay: modulators of alpha2C/GIRK thallium flux, primary screen, cell-based, HEK293 alpha2C/GIRK1/2 (AID 624); details: thallium flux BTC fluorescence, at 10 µM, actives lie on both sides;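 note: slope of fluorescence ratio to pre-addition baseline per second over 15 to 24 s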
Sequence (P18825 whole entry, looked up): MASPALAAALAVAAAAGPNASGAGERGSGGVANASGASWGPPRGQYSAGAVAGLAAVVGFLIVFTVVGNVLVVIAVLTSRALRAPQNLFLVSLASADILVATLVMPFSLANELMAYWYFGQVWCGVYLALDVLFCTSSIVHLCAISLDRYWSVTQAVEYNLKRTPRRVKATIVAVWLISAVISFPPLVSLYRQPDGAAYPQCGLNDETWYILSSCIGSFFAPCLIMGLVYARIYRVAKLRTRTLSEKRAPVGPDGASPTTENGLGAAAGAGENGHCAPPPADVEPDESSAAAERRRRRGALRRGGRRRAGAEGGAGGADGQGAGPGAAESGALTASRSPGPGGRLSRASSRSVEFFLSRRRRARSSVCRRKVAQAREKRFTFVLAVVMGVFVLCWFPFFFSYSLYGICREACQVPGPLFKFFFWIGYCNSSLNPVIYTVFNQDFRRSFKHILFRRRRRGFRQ

| Structure (SMILES) | slope |
| --- | --- |
| COc1ccc2c(c1)C(=O)N(c1ccccc1OC)C(=O)C2 | 0.0052 (inactive) |
| CCC(C)(C)n1nnnc1C(c1cc2cc(OC)ccc2[nH]c1=O)N1CCc2ccccc21 (stereo not given) | 0.0033 (inactive) |
| Cc1cc(C)cc(-n2nnc(C(=O)NCc3ccc4c(c3)OCO4)c2N)c1 | 0.00545 (inactive) |
| c1ccc(-c2cc(N3CCCCC3)ncn2)cc1 | 0.00423 (inactive) |
| Cn1c(=O)[nH]c(=O)c2c1nc(N1CCNCC1)n2CCOc1ccccc1 | 0.00611 (inactive) |
| O=c1c[n+]([O-])c2ccccc2n1OCc1c(F)cccc1F | 0.00594 (inactive) |
| CCC(C)(C(=O)NC1CCCC1)N(C(=O)c1cnccn1)c1c(C)n(C)n(-c2ccccc2)c1=O (stereo not given) | 0.00518 (inactive) |
| COCCOC(=O)c1[nH]c2c(c1C)C(=O)CC(c1ccco1)C2 (stereo not given) | 0.00646 (inactive) |
| O=C(O)c1ccccc1S(=O)(=O)NCC(O)COc1ccc(Br)cc1 (stereo not given) | 0.00443 (inactive) |
| COc1cc(C)c(N)cc1C(C)C | 0.00295 (inactive) |
| Cc1ccc(-c2cc3nc4c(c(=O)n3[nH]2)CCCC4)cc1 | 0.00436 (inactive) |
| CCCN1CCN(CCCNC(=O)Cn2ncc3c4ccccc4n(C)c3c2=O)CC1 | 0.00665 (inactive) |
| Cc1nn(-c2ccc(F)cc2)c2c1cc(C#N)c1nc3ccccc3n12 | 0.00318 (inactive) |
| C=CCOC(=O)C1=C(C)OC(N)=C(C#N)C1c1ccc2c(c1)OCO2 (stereo not given) | 0.00567 (inactive) |
| Cn1c(=O)c2c(nc(Br)n2CCSc2nnnn2-c2ccccc2)n(C)c1=O | 0.00509 (inactive) |
| O=C(NC1CC1)C1CCN(c2ccc(S(=O)(=O)N3CCOCC3)cc2)CC1 | 0.00268 (inactive) |
| CCOc1ccc(C2C(C#N)=C(N)Oc3cc(C)n(Cc4ccco4)c(=O)c32)cc1OC (stereo not given) | 0.00471 (inactive) |
| COc1ccc(C2CC(c3ccc(Cl)cc3Cl)n3nc(N)nc3N2)cc1 (stereo not given) | 0.00726 (inactive) |
| CCn1c(C(=O)N2CCC(C(=O)NCc3ccc4c(c3)OCO4)CC2)cc2sccc21 | 0.00644 (inactive) |
| O=C(Nc1cccc(O)c1)c1ccccc1 | 0.00606 (inactive) |

| Structure (SMILES) | slope |
| --- | --- |
| CCCCN(C)CCCNC(=O)CC1Oc2ccccc2NC1=O (stereo not given) | 0.00638 (inactive) |
| Cc1ccc(-c2ccc(=O)n(CCC(=O)NCCN3CCCCC3C)n2)cc1 (stereo not given) | 0.00419 (inactive) |
| O=C(NCc1nc2ccccc2[nH]1)c1ccc(Cl)c(S(=O)(=O)N2CCCC2)c1 | 0.00466 (inactive) |
| CCn1c(=O)c(C(=O)NCCc2ccccc2)c(O)c2ccccc21 | 0.0106 (inactive) |
| c1cn(CC2(Cn3ccnc3)COC2)cn1 | 0.00589 (inactive) |
| COc1ccc(Br)cc1S(=O)(=O)N1CC(C)OC(C)C1 (stereo not given) | 0.0065 (inactive) |
| COc1ccc(CN2C(=O)[C@@H]3C(c4ccc(F)cc4)=NO[C@@H]3C2=O)cc1 | 0.00504 (inactive) |
| O=C(Cn1cnc2c(nnn2Cc2ccccc2)c1=O)c1ccc(Cl)cc1 | 0.00679 (inactive) |
| O=C(CN1C(=O)COc2ccccc21)N(Cc1cccnc1)Cc1ccccc1F | 0.00465 (inactive) |
| CN(Cc1ccccc1)c1nc2c(c(=O)[nH]c(=O)n2C)n1Cc1ccccc1Cl | 0.00484 (inactive) |
| CCCS(=O)(=O)Nc1c(C(=O)O)[nH]c2ccccc12 | 0.00314 (inactive) |
| Cc1oc2c(CN3CCOCC3)c(O)ccc2c(=O)c1-c1ccc(Br)cc1 | 0.00357 (inactive) |
| CCOC(=O)CSc1nc2sc(C)c(C)c2c(=O)n1C | 0.00254 (inactive) |
| CSc1nc(N)nc(SCCS(=O)(=O)c2ccc(Cl)cc2)c1C#N | 0.00602 (inactive) |
| COc1ccc(OC)c(NC(=O)C2C3CC4OC(=O)C2C4C3)c1 (stereo not given) | 0.0056 (inactive) |
| CCn1c2ccccc2c2cc(Nc3cc(C)nc4ncnn34)ccc21 | 0.00558 (inactive) |
| CC(C)CSc1nc2ccccc2n1CC(N)=O | 0.00549 (inactive) |
| COc1cccc(-c2cc(C(=O)N3CCc4ccccc4C3)no2)c1 | 0.0069 (inactive) |
| Cc1ccc(CCNC(=O)C2CCC(=O)N2C2CCCC2)cc1 (stereo not given) | 0.0072 (inactive) |
| CCOn1c(=O)c(=O)n(OCc2ccccc2)c2ccccc21 | 0.00578 (inactive) |
